This excerpt belongs to a sample that is enriched for hits.
TDP1 cell noCPT = qHTS for Inhibitors of human tyrosyl-DNA phosphodiesterase 1 (TDP1): qHTS in cells in absence of CPT; DT40 Tdp1-/- hTDP1 cells, no CPT, ATP luminescence, 48 h; Potency, µM (titrated, usually from 46.2 µM), inactives show top-dose activity change, negative = growth inhibition, usual class: inhibitors; actives 15% (n = 420,000); note: potency is the fitted concentration of half-maximal effect; nearly all actives have a fitted effect of over 55% in size
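Camptothecin absent (DMSO only). Human TDP1-complemented DT40 knockout cells, 400 cells/well, 37 °C for minimum 48 hr; ATP measured via CellTiter-Glo, 30 min dark incubation, luminescence.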
HT1080 IDH1KD tx = toxicity to HT-1080 IDH1 knockdown cells (counter line); HT-1080 IDH1 knockdown viability, ATP luminescence, 48 h; Potency, µM (top dose mostly 46.1 µM), for the others: at the top dose activity, negative = toxicity, usual class: cytotoxic; actives 2% (n = 360,000); AID 686971;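 note: potency is the fitted concentration of half-maximal effect; 0% = DMSO wells and -100% = cell-free medium wells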
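Assay cells: HT-1080 with IDH1 knockdown, 750 per well, RPMI/5% FBS. Exposure: 48 h at 37 °C following 2 h pre-incubation. Read: CellTiter-Glo luminescence; fitted concentration-response, curve class assigned.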
IL1B secr inh = inhibitors of inflammasome signaling (IL-1 beta secretion). actives 4.7% (n = 360,000). activity change, % at 57.5 µM. THP-1 LPS/ATP IL-1B secretion, AlphaLISA, 16 h; hits give low values. AID 743279; in the data active = activity change below about -50%; inconclusive = mostly about -30% to -49%
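THP-1 cells pretreated 1 hr with compounds (up to 57.5 uM final), then stimulated with LPS (250 ng/mL final) plus ATP (1.25 mM final); secreted IL-1B measured by AlphaLISA after 16 hr, decreased signal indicating inhibition.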
TDP1 cell CPT = growth inhibition of DT40 Tdp1-/-;hTDP1 cells with camptothecin (screen for TDP1 inhibitors). chicken DT40 Tdp1-/-;hTDP1 cells + 20 nM CPT, ATP luminescence, 48 h. Potency, µM (doses to about 46.2 µM), without a hit: at the highest dose activity change, negative = growth inhibition, usual class: inhibitors. actives 12% (n = 420,000); note: potency is the fitted concentration of half-maximal effect; nearly all actives have a fitted effect of over 55% in size
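Chicken DT40 Tdp1-/- cells complemented with human TDP1, 400 cells/well, exposed to compounds plus 20 nM camptothecin for at least 48 h at 37 C; viability read as ATP content by CellTiter-Glo luminescence.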
12-LOX inh = ALOX12 (human) lipoxygenase inhibition. P18054. purified 12hLO, xylenol orange hydroperoxide absorbance. Potency, µM (doses to about 108 µM), without a hit: at the top dose activity change, negative = inhibition, most hits filed as inhibitors. actives 1.1% (n = 580,000). AID 1671190; note: potency is the fitted concentration of half-maximal effect
Target sequence (P18054 whole entry, looked up): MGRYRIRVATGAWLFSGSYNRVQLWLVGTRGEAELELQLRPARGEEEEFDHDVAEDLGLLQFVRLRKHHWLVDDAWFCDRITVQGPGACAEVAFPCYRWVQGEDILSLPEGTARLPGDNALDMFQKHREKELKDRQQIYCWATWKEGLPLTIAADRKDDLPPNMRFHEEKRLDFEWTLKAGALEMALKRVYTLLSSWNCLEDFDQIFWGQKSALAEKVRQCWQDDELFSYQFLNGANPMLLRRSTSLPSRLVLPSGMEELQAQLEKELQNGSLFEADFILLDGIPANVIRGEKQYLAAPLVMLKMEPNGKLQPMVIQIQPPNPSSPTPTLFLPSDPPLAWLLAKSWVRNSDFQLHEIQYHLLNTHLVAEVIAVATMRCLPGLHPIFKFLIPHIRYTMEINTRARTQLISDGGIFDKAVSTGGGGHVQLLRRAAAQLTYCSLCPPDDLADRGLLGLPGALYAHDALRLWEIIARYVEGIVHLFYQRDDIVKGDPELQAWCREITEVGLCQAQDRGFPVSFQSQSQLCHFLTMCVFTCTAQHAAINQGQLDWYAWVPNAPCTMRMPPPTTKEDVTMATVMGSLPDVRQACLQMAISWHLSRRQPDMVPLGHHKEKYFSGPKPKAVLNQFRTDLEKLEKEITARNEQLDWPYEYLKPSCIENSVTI
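Purified human 12hLO (150 nM final) in 25 mM Hepes, 0.01% Triton X-100, pH 7.0 was preincubated 15 min at room temperature with compound. Then 40 uM arachidonic acid was added, 30 min. Hydroperoxide was read by Fe-XO absorbance ratio 573/405 nm.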
HT1080NT lethal = kills 2HG-producing HT-1080-NT fibrosarcoma cells; AID 686970; Potency, µM (top dose mostly 46.1 µM), for inactives: top-dose activity, negative = less viability, usual class: cytotoxic; HT-1080-NT fibrosarcoma viability, CellTiter-Glo ATP luminescence, 48 h; actives 1.6% (n = 360,000);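 note: NT is the 2HG producing partner of a matched IDH1 knockdown line; potency is the fitted concentration of half-maximal effect; 0% = DMSO-treated cells and -100% = media-only wells without cells; nearly all actives have a fitted effect of over 55% in size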
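Fibrosarcoma NT cells, 750 per well in 5% FBS RPMI, were exposed to compound for 48 hours. Viability: CellTiter-Glo luminescence.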
Starred values were filed as active, the others as inactive; i = inactive; ? = inconclusive; · = no result given; [ ] = another dose, or the depositor's remark. Unless noted, calls come from the whole dose curve; as a rule, active = well fitted curve in the direction sought with a large enough effect; inconclusive = small, poorly fitted or top-dose-only effect, or another doubt; inactive = no such curve, though single readings can be large; an effect the other way counts as inactive or inconclusive. Unless noted, % is set by controls: 0 for no effect and ±100 for the full control effect.

SMILES	TDP1 cell noCPT	HT1080 IDH1KD tx	IL1B secr inh	TDP1 cell CPT	12-LOX inh	HT1080NT lethal
COc1cc(C(=O)Nc2nc3ccc(S(=O)(=O)N4CCOCC4)cc3s2)cc(OC)c1OC	-26%	-7%	22	?	?	-5%
Cc1nn(-c2nc3ccccc3[nH]2)c(N)c1-c1ccc(Cl)cc1	16µM*	-25%	-27	?	0%	-11%
N#Cc1cccc(NC(=O)CCCCCCCC(=O)Nc2cccc(C#N)c2)c1	·	·	·	·	0%	·
CCOC(=O)c1c(C)oc2nc(C)nc(N3CCN(c4ccc(C(C)=O)cc4)CC3)c12	2.9µM*	·	·	5.8µM*	-6%	·
COc1cccc(C2c3c(-c4ccccc4O)n[nH]c3C(=O)N2CCc2ccc(OC)c(OC)c2)c1 (stereo not drawn)	18µM*	·	·	15µM*	0%	·
CCNC(=O)CC1C(=O)N(CC)C(=S)N1NC(=O)c1ccc(Cl)cc1 (stereo not drawn)	2%	-14%	-8	3%	-16%	0%
Cc1ccc(Cn2c(C(=O)O)c(CNC3CCCCC3)c3ccc(C)cc32)cc1	-15%	·	·	?	-11%	·
CCOc1ccc(OCCCC(=O)N2CCN(S(=O)(=O)c3ccc(Cl)cc3)CC2)cc1	?	12%	-15	?	45µM*	6%
COc1cccc(NCc2cc(=O)oc3cc(C)c(O)cc23)c1	?	-1%	-6	?	?	-24%
CSc1ncccc1C(=O)Nc1ccc(OC(F)(F)F)cc1	15µM*	1%	-22	?	i	0%
CCCCc1ccc(NC(=O)c2ccc(NS(C)(=O)=O)cc2)cc1	?	3%	-6	?	-3%	16%
COc1ccc(CNC(=O)C2CCN(S(=O)(=O)c3cccc4nsnc34)CC2)cc1	?	0%	-7	-15%	-27%	-1%
COc1ccc(-c2cc(=O)oc3c4c(ccc23)OCN(Cc2cccc(OC)c2)C4)cc1	16µM*	·	·	10µM*	?	·
O=c1cc(-c2ccccc2)c2ccc3c(c2o1)CN(Cc1ccccc1)CO3	?	·	·	-14%	-24%	·
O=C(Cc1ccc(F)cc1)N1CCC2(CC1)NC(=O)N(c1ccccc1Cl)N2	·	·	·	·	1.3µM*	·
COc1ccc(CNC(=S)N/N=C(/C)c2ccccc2)cc1	?	-13%	-11	-1%	?	-8%
COc1cc(C(=O)OCC#N)ccc1OCc1c(C)noc1C	23µM*	26µM*	81	?	14%	?
O=C(COc1ccc(/C=N/NS(=O)(=O)c2ccccc2)cc1)Nc1cccc(Cl)c1	21µM*	?	-11	?	33%	?
Cc1cn2c(=O)cc(COC(=O)c3cccc(NC(=O)c4ccccc4C)c3)nc2s1	-22%	·	·	5%	?	·
Cc1cc(C)nc(NC(=S)Nc2cccc(Cl)c2Cl)c1	-23%	22%	0	-16%	-29%	23%
COc1ccc(-c2cc(NC(C)=O)c3ncc(-c4ccc(OC)c(OC)c4)n3c2)cc1OC	15µM*	?	-19	18µM*	?	?
O=C(Cc1cccs1)Nc1cc(S(=O)(=O)N2CCCCC2)ccc1Cl	-18%	-6%	-5	-18%	0%	-2%
COc1ccc(-c2ccccc2)cc1NC(=O)c1ccncc1	-21%	0%	-23	2%	8%	13%
OCC1(Cc2ccccc2)CCN(Cc2cnc(-c3ccc(Cl)cc3)nc2)CC1	23µM*	26µM*	-94*	?	?	?
COc1cc(CNCCN2CCOCC2)ccc1OCc1ccc(Cl)cc1	?	?	?	18µM*	?	?
SMILES	TDP1 cell noCPT	HT1080 IDH1KD tx	IL1B secr inh	TDP1 cell CPT	12-LOX inh	HT1080NT lethal
Cc1cccc(CSCc2ccc(C(=O)NCCc3ccccc3)o2)c1	13µM*	·	·	?	-25%	·
CC(CCc1ccccc1)NC(=O)/C=C/c1ccc(Cl)cc1 (stereo not drawn)	-20%	-2%	-79*	6%	-29%	4%
CC(=O)Nc1cc(-c2cccnc2)cn2c(-c3ccc(F)cc3)cnc12	23µM*	4%	7	?	-8%	1%
Cc1cccc(-c2nc(CS(=O)CC(=O)NC3CCCCC3)c(C)o2)c1 (stereo not drawn)	-20%	-2%	-3	-21%	-9%	-10%
C=CCn1c(SCC(=O)NC(N)=O)nnc1-c1cc2c(s1)CCC(CC)C2 (stereo not drawn)	?	-8%	-21	-17%	1%	0%
COC(=O)C1=C(C)N(Cc2ccccc2)C(=NCc2cccc(Cl)c2)N[C@H]1c1cccc(F)c1	3.7µM*	?	?	2.6µM*	·	?
O=C1CC(c2ccccc2)N(C(=O)CNC(=O)c2ccc3cc[nH]c3c2)CCCCCN1 (stereo not drawn)	·	·	·	·	7%	·
Cn1c(=O)c2c(nc(NCCCO)n2Cc2cccc(Cl)c2)n(C)c1=O	·	·	·	·	7%	·
CCNC(=O)CN(CCc1ccccc1)S(=O)(=O)c1ccc(OC)cc1	-28%	10%	-5	?	-25%	-6%
COc1ccc(Br)cc1CN(C)C(=O)c1ccccc1SCC(=O)N1CCCC1	?	-11%	-53*	?	·	-11%
O=C(O)CSc1cc(C(F)(F)F)nc(-c2ccccn2)n1	1%	-3%	38	-40%	-8%	-3%
Cc1ccc(S(=O)(=O)Nc2ccc3c(c2)C(=O)N([C@H](C)CO)C[C@H](C)[C@@H](CN(C)C(=O)Nc2ccc(C(F)(F)F)cc2)O3)cc1	?	-29%	?	?	?	-20%
Cc1ccc(C(=O)CCC(=O)N(C)CC(=O)Nc2ccccc2Br)cc1	-8%	0%	-5	1%	-13%	4%
C[C@H]1CN([C@@H](C)CO)C(=O)c2cc(/C=C/c3ccccc3)cnc2O[C@H]1CN(C)C(=O)c1cccc(F)c1	23µM*	-6%	-18	?	?	-3%
CCCCCCn1c(=O)c(-c2ccccc2)c(O)c2ccccc21	-22%	-6%	10	13%	?	-13%
O=C(N/N=C/c1cc(Cl)cc(Cl)c1O)c1ccncc1	15µM*	3.7µM*	10	6.5µM*	-15%	?
COc1cccc(/C=C2\SC(=S)N(CCCC(=O)N3CCCCC3CCO)C2=O)c1 (stereo not drawn)	16µM*	-3%	-70*	?	0%	-8%
CC(Cc1ccccc1)NC(=O)/C=C/c1ccc([N+](=O)[O-])cc1 (stereo not drawn)	18µM*	0%	-23	26µM*	8%	0%
CCOc1ccccc1CNC(=O)C1=C(C)C(=O)OC12CCN(C(C)=O)CC2	-10%	·	·	4%	-10%	·
COc1ccc(NCc2nc3ccccc3n2CCOc2ccccc2C)cc1	?	·	·	18µM*	3%	·
Cn1cccc1CN1CCC2(CC1)CN[S+](=O)([O-])c1cccnc1O2	·	·	·	·	10%[6.33 µM]	·
Cc1ccc(C(=O)Nc2ccc(C(=O)N/N=C/c3c[nH]c4ccccc34)cc2)cc1	?	?	-16	?	-10%	-24%
CCN(CC)CC(=O)c1c[nH]c2ccccc12	-18%	5%	35	-19%	-2%	3%
O=C(Cc1c[nH]c2ccccc12)Nc1ccc(F)c(F)c1	·	·	·	·	-19%	·
